# Test results taken from PubChem BioAssay (EPA / NIEHS).
# “And” between values parts separate entries of the source, which are not always exact repeats. Equal values may be shown once. Results filed as inconclusive are left out. The source made the active and inactive calls. How the source made its calls, unless noted: active means hit-call score of the fitted dose curve at least 0.9, where 1 is the maximum; inconclusive means response in the unintended direction; inactive means score below 0.9.
# Molecular target: Estrogen receptor (Homo sapiens) (UniProt P03372)
# Test: CCTE_Deisenroth_AIME_384WELL_LUC_Active: CCTE's 384-well Estrogen Receptor Transactivation Assay with AIME metabolic competence (ERTA luciferase; metabolism positive), Deisenroth Lab (AID 2284030)
# Method in brief: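 Chemicals (10-point, 0.002-200 uM) were first incubated 2 hours with alginate-immobilized induced male Sprague Dawley rat liver S9. The conditioned medium was then applied to VM7Luc4E2 cells for 24 hours, with ER luciferase induction read by luminescence relative to 17beta-estradiol.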
# Chain of Estrogen receptor (Homo sapiens) (P03372 whole entry, looked up): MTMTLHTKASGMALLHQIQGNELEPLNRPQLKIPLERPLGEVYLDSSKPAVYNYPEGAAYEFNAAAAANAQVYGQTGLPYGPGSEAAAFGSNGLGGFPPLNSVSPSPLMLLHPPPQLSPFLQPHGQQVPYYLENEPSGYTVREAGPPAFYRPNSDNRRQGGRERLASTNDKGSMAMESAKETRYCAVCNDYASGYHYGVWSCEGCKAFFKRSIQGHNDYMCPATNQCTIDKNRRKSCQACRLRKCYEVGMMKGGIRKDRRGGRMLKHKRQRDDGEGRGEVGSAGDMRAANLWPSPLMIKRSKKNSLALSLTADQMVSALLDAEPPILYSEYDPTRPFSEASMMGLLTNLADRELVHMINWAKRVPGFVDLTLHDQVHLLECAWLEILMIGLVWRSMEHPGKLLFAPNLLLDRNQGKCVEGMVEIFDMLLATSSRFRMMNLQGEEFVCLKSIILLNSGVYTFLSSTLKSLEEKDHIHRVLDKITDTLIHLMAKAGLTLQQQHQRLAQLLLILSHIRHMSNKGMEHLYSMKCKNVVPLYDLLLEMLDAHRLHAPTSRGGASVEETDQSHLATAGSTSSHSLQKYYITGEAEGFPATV
SMILES,outcome,AC50
OCc1ccccc1,inactive,–
CCOC(N)=O,inactive,–
CC(C)c1nnc2ccc(-c3ocnc3-c3cc(F)ccc3F)cn12,inactive,–
CCc1cccc(CC)c1N,inactive,–
CCCc1ccccc1,inactive,–
OCC(CO)(CO)CO,inactive,–
CCN(CC)C(=S)SSC(=S)N(CC)CC,inactive,–
c1ccc2ncccc2c1,inactive,–
CCCCC(CC)C(=O)OCCOCCOCCOC(=O)C(CC)CCCC (stereo not given),inactive,–
c1ccc(C(O[C@@H]2CCCN(CCc3ccc4c(c3)OCO4)C2)c2ccccc2)cc1,–,29.1 µM (active)
COc1cc2c(c(OC)c1OC)-c1ccc(OC)c(=O)cc1[C@@H](NC(C)=O)CC2,inactive,–

# Test system: not listed separately
# Test: CCTE_Shafer_MEA_dev_firing_rate_mean: CCTE's Neural Network Formation Assay for Mean Firing Rate, Shafer Lab (AID 2284031; active means hit-call score of the fitted dose curve at least 0.9, where 1 is the maximum; inactive means score below 0.9;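 further: AUC of well mean spike rate recorded on DIV 5 7 9 and 12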;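 on AC50: curve fitted for loss of firing so AC50 reflects decreased mean firing rate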)
# Method in brief: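 Spike frequency (spikes/recording length, averaged over active electrodes) was recorded on days 5, 7, 9 and 12 and collapsed to AUC; rat cortical cultures received compound continuously over 12 days of network development.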
SMILES,outcome,AC50
CC[C@H](C)C(=O)O[C@H]1C[C@H](O)C=C2C=C[C@H](C)[C@H](CC[C@@H](O)C[C@@H](O)CC(=O)O)[C@H]21,inactive,–
CCN(CC)C(=S)SSC(=S)N(CC)CC,–,98.7 nM (active) and 42.1 nM (active)
COc1cc2c(c(OC)c1OC)-c1ccc(OC)c(=O)cc1[C@@H](NC(C)=O)CC2,–,17.9 nM (active)
c1ccc2cc3ccccc3cc2c1,inactive,–
